ALR inh – human ALR oxidase inhibition via reduced H2O2 | actives 3.8% (n = 290,000) | inhibition, % (concentration not given with the values) | P55789 | purified ALR, DTT oxidation, H2O2 HRP-luminol luminescence | AID 485317;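 active = mean replicate inhibition above about 79%, with every replicate also reaching it, limit read from the data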
Target sequence (P55789 whole entry, looked up): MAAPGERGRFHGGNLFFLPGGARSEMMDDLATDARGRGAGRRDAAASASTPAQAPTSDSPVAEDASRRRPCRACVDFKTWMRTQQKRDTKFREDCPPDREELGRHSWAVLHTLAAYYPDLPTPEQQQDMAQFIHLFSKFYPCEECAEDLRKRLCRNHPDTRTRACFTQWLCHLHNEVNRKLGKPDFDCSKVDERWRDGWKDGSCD
ARNT-TACC3 inh – disruptors of human ARNT/TACC3 interaction | AlphaScreen His-ARNT PAS-B/GST-TACC3 binding, luminescence; TACC3 fragment carries E629A point mutation | AID 623870 | inhibition, % at 9.99 µM | actives 0.66% (n = 390,000);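 active = mean inhibition of replicates at least 50% and at least half of replicates each reaching 50%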
NRP1-CendR mod – NRP-1/CendR interaction modulation; O14786; FAM-RPARPAR peptide binding to NRP-1, fluorescence polarization; inhibition, % at 25 µM; AID 602438; actives 0.85% (n = 360,000);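 active = inhibition or corrected inhibition above about 18%, plus a signal ratio from 0.5 to 1.5, limit read from the data, passing the limit was not always enough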
PglD inh – inhibitors of Campylobacter jejuni PglD acetyltransferase; purified PglD enzyme, DTNB colorimetric CoA detection; inhibition, % at 12.5 µM; actives 0.098% (n = 360,000); AID 602405; in the data active = inhibition above about 16%, passing the limit was not always enough
ERp5 inh – blocks human ERp5 reductase activity on insulin; ERp5 insulin aggregation, absorbance 650 nm, 90 min; inhibition, % at 9.99 µM; actives 0.05% (n = 350,000); AID 651711;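 active = mean replicate inhibition above about 25%, with every replicate also reaching it, limit read from the data, passing the limit was not always enough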
Target sequence (Q15084 whole entry, looked up): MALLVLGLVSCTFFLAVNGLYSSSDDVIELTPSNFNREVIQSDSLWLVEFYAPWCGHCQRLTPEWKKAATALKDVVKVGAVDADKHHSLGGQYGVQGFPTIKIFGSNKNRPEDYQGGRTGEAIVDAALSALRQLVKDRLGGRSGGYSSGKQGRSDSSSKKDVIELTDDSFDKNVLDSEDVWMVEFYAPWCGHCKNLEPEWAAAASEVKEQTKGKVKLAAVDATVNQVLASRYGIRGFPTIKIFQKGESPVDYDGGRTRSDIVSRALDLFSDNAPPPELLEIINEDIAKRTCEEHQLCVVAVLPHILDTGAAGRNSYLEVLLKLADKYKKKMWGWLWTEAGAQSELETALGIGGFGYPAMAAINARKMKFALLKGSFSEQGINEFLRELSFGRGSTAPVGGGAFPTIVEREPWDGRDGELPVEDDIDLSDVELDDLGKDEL
PDI turbidity – inhibitors of human protein disulfide isomerase; PDI insulin aggregation turbidity, A650, 90 min; inhibition, % at 10 µM; actives 0.052% (n = 350,000); AID 588391;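 active = mean inhibition across replicates of 30% or more, whatever share of single replicates reach that level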
Numbers stand for hits; i = inactive; nt = no result shown. Many of the other results were omitted from the sample, so hits are more common in it than they were.

SMILES | ALR inh | ARNT-TACC3 inh | NRP1-CendR mod | PglD inh | ERp5 inh | PDI turbidity
COc1ccc(S(=O)(=O)Nc2ccc3c(c2)C(=O)N([C@H](C)CO)C[C@@H](C)[C@@H](CN(C)Cc2ccc4c(c2)OCO4)O3)cc1 | nt | i | nt | i | i | nt
COc1cccc(CNc2ccc(N3CCCCC3)cc2)c1OC | 96.5 | i | i | i | nt | i
O=C(CCC(=O)N1CCOc2ccccc21)N1CCOCC1 | i | i | i | i | i | nt
COC(=O)NCC(c1cccnc1)N1CCN(c2ccccc2)CC1 (stereo unspecified) | 89.1 | i | i | i | i | nt
COc1ccc(NC(=O)N(C)C[C@H]2Oc3ccc(NS(=O)(=O)c4ccccc4)cc3CC(=O)N([C@@H](C)CO)C[C@H]2C)cc1 | nt | nt | nt | nt | i | nt
COc1ccc(-n2c(CNC(=O)COc3ccc(Cl)cc3)n[nH]c2=S)cc1 | 88 | i | i | i | i | i
CS(=O)(=O)c1ccc(C(=O)OC2CCOC2=O)cc1[N+](=O)[O-] (stereo unspecified) | 94 | i | i | i | i | i
CC(=O)N1CC[n+]2c(-c3ccc(Cl)cc3)csc21 | 99 | nt | i | nt | i | i
C[C@H](CO)N1C[C@H](C)[C@@H](CN(C)C(=O)Nc2ccc(C(F)(F)F)cc2)Oc2ccc(NS(=O)(=O)c3ccc(Cl)cc3)cc2CC1=O | nt | i | nt | i | i | nt
CCOC(=O)c1cn(CC)c2cc(N3CCSCC3)c(F)cc2c1=O | 99 | i | i | i | nt | i
Cc1ccccc1NCc1ccc(O)c2ncccc12 | i | i | i | i | i | i
Cc1noc(C)c1S(=O)(=O)Nc1ccc2c(c1)C(=O)N([C@H](C)CO)C[C@H](C)[C@@H](CN(C)S(=O)(=O)c1cccs1)OCCCC[C@H](C)O2 | nt | i | nt | i | nt | nt
CCCc1nnc(NC(=O)CS(=O)(=O)c2ccccc2)s1 | i | i | i | i | i | i
C/C=C/c1cnc2c(c1)C(=O)N([C@H](C)CO)C[C@@H](C)[C@H](CN(C)Cc1ccccc1)O2 | nt | i | nt | i | i | nt
C/C=C/c1cccc(-c2nc(C(=O)N3CCN(C)CC3)cc3c2[C@@H](CCO)N(C(=O)NC(C)C)C3)c1 | nt | nt | i | nt | i | nt
CCOC(=O)N1CCN(c2c(NCCCN(CC)CC)c(=O)c2=O)CC1 | i | i | i | i | nt | i
Cn1c(N2CCOCC2)nc(-c2ccccc2)c1-c1ccccc1 | 99 | i | i | i | nt | i
CCCn1c(SCC(=O)Nc2ccc(Cl)cc2F)nc(O)cc1=O | 99 | i | i | i | i | i
Nc1c(N(Cc2ccco2)C(=O)c2ccc(Cl)cc2)c(=O)[nH]c(=O)n1Cc1ccccc1 | i | i | i | i | i | i
Cc1ccc(-c2nc(Cl)nc3ccccc23)cc1 | i | i | i | nt | i | i
Cc1cccc(NC(=O)CSc2nc3ccccc3c(=O)n2C)c1 | nt | i | i | i | i | i
O=C(NCC[C@H]1CC[C@@H](NS(=O)(=O)c2cccc(F)c2)[C@@H](CO)O1)C1CC1 | nt | i | nt | i | i | nt
CCC(C)n1c(=S)[nH]c2ccccc2c1=O (stereo unspecified) | i | i | 28 | nt | i | i
Cc1cccc(-c2nc(CSCC(=O)NCc3cccs3)c(C)o2)c1 | 98 | i | i | i | nt | i
O=c1oc(-c2ccc(F)cc2)nc2ccsc12 | 83.5 | nt | i | i | nt | i
SMILES | ALR inh | ARNT-TACC3 inh | NRP1-CendR mod | PglD inh | ERp5 inh | PDI turbidity
C[C@H](CO)N1C[C@H](C)[C@H](CN(C)S(=O)(=O)CC(F)(F)F)OCc2ccccc2-c2ccccc2C1=O | nt | i | nt | i | i | nt
Cc1cccc(S(=O)(=O)N2C[C@@H](O)COC[C@@H]3O[C@H](CC(=O)NCc4ccncn4)CC[C@H]32)c1 | nt | i | nt | i | i | nt
CCOC(=O)[C@H]1[C@H]2COc3ccccc3[C@@H]2N2C(=O)[C@@H](C)NC(=O)[C@@]12C | i | i | 28.1 | i | nt | i
NC1=C(Br)C(=O)c2ncccc2C1=O | nt | 64 | 28 | nt | i | i
CCN1c2ccccc2-c2nc3ccccc3n2C1c1ccncc1 (stereo unspecified) | i | i | i | i | nt | i
CCOC(=O)c1c(N)sc(C(N)=O)c1C | i | i | i | i | nt | i
CCO[C@H]1OC(C(=O)N2CCCC2)=C[C@@H](c2ccc(C(F)(F)F)cc2)[C@@H]1CCCO | nt | i | nt | i | i | nt
COc1ccccc1N1CCN(CCN(C(=O)c2ccc(F)cc2)c2ccccn2)CC1 | 94.3 | i | i | i | i | i
Cc1ccc(N/C=C/C(=O)C(C)(C)C)c(O)c1 | 83.3 | i | i | i | i | i
COc1cc(C(=O)NNC(=S)NC(=O)c2ccc(Cl)cc2)cc(OC)c1OC | 96.3 | i | i | i | nt | i
O=C(Nc1cccc2c1CCCC2)c1cc(C2CCCCN2C(=O)CCCc2ccccc2)on1 (stereo unspecified) | nt | nt | 52 | nt | i | i
COc1cccc(N/N=C/c2cccc(Br)c2O)c1 | 99 | i | i | i | i | i
COc1cccc(C(=O)Nc2nnc(CCS(=O)(=O)c3ccc(C)cc3)s2)c1 | i | i | i | i | i | i
O=C(C[C@H]1CC[C@H](NC(=O)C2CC2)[C@H](CO)O1)NCc1ccccc1Cl | nt | i | nt | i | i | nt
COc1cc(NC(=O)CSc2ncnc3sc4c(c23)CCCC4)c(C(=O)O)cc1OC | 88 | i | i | i | i | i
CCCC(=O)Nc1ccc2c(c1)OC[C@@H](C)N(C)C[C@@H](C)[C@H](OC)CN(C)C2=O | nt | nt | nt | nt | i | nt
Cc1cc([N+](=O)[O-])ccc1NCc1ccccc1[N+](=O)[O-] | i | i | i | i | i | i
S=c1[nH]nc(Cc2cccc3ccccc23)n1-c1ccccc1 | 90 | i | i | i | nt | i
C=CCN1CCc2c(cc(O)c(O)c2Cl)C(c2ccccc2)C1 (stereo unspecified) | 99 | i | i | i | i | i
COC(=O)C[C@H]1CC[C@@H]2[C@H](COc3ccc(NC(=O)c4cc(F)cc(F)c4)cc3C(=O)N2C)O1 | nt | i | nt | i | nt | nt
Cc1ccc(S(=O)(=O)NNC(=S)Nc2cccc(F)c2)cc1 | 98.8 | i | i | nt | i | i
O=c1[nH]c(=O)c2nnc(N/N=C\c3ccc(O)cc3)nc2[nH]1 | 99.2 | i | i | nt | i | i
Cc1ccc(C(=O)NC(=S)NNC(=O)CC#N)cc1 | 99.2 | i | i | nt | i | i
COc1ccc(/C(N)=N/OC(=O)c2ccco2)cc1OC | i | i | i | nt | i | i
CC(C)n1cnc2cc(NCc3ccccc3O)ccc21 | 99 | i | i | nt | i | i
Cc1[nH]n(-c2ccccc2)c(=O)c1C(C[N+](=O)[O-])c1ccc(Br)cc1 (stereo unspecified) | i | 48 | i | nt | nt | i
COc1cccc(/C=N/n2c(-c3cc(C)[nH]n3)n[nH]c2=S)c1OC | 96 | i | i | nt | i | i
CC(C)NC(=O)[C@@]1(C)c2ccccc2C(=O)N(Cc2ccccc2)[C@H]1c1ccc(CO)cc1 | nt | i | nt | i | i | nt
O=C(CC(=O)NCc1cccnc1)NCc1cccnc1 | i | i | i | i | nt | i
Cc1ccc(S(=O)(=O)CCC(=O)c2ccc(F)cc2)cc1 | i | i | i | i | i | i
